Experimental data as given in article PMC5540273 (PLoS ONE, 2017).

Tests used:
Settings in all cases: concentration: 1 μM,replicates: in singlicate; n = 1
BMX = system: BMX
BRAF = system: BRAF
BRK = system: T1, BRK
T1 construct: gene PTK6

BRSK1 = system: BRSK1
BRSK2 = system: BRSK2
BTK = system: BTK
BUB1 = system: BUB1
CAMK1B = system: CAMK1B
CAMK1D = system: CAMK1D
CAMK1G = system: CAMK1G
CAMK1 = system: CAMK1
CAMK2A = system: CAMK2A
CAMK2B = system: CAMK2B
CAMK2D = system: CAMK2D
CAMK2G = system: CAMK2G
CAMK4 = system: CAMK4
CAMKK1 = system: CAMKK1
CAMKK2 = system: CAMKK2
CASK = system: CASK
CDC2L1 = system: T2, CDC2L1
T2 construct: gene CDK11B
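Note: KINOMEscan kinase panel screen.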

Row | SMILES | %Inh (BMX) [%] | %Inh (BRAF) [%] | %Inh (BRK) [%] | %Inh (BRSK1) [%] | %Inh (BRSK2) [%] | %Inh (BTK) [%] | %Inh (BUB1) [%] | %Inh (CAMK1B) [%] | %Inh (CAMK1D) [%] | %Inh (CAMK1G) [%] | %Inh (CAMK1) [%] | %Inh (CAMK2A) [%] | %Inh (CAMK2B) [%] | %Inh (CAMK2D) [%] | %Inh (CAMK2G) [%] | %Inh (CAMK4) [%] | %Inh (CAMKK1) [%] | %Inh (CAMKK2) [%] | %Inh (CASK) [%] | %Inh (CDC2L1) [%]
1 | NC(=O)Nc1sc(-c2ccc(F)cc2)cc1C(N)=O [GW789449] | 0 | 8 | 0 | 2 | 0 | 62 | 20 | 34 | 43 | 0 | 12 | 0 | 0 | 2 | 0 | 0 | 12 | 7 | 15 | 0
2 | Cc1ccc(CC(=O)N2CCc3cc(-c4cn(C)c5ncnc(N)c45)ccc32)cc1 [GSK2634758] | 12 | 0 | 78 | 2 | 0 | 15 | 12 | 0 | 19 | 23 | 7 | 0 | 0 | 16 | 22 | 0 | 5 | 19 | 7 | 0
3 | CN(c1cccc(CNc2nc(Nc3ccc4c(c3)CC(=O)N4)ncc2C(F)(F)F)c1)S(C)(=O)=O | 18 | 0 | 0 | 0 | 0 | 0 | 2 | 9 | 14 | 15 | 0 | 0 | 0 | 7 | 0 | 0 | 15 | 16 | 7 | 0
4 | COC(=O)c1cccc(NC(=O)NC2CCN(c3ccnc(Nc4cc(OC)c(OC)c(OC)c4)n3)C2)c1 (stereo not shown) [GSK1379767] | 30 | 0 | 8 | 0 | 0 | 37 | 48 | 38 | 14 | 0 | 35 | 0 | 0 | 0 | 26 | 0 | 13 | 19 | 2 | 0
5 | c1ccc(Oc2ccc(Nc3ccnc4ccc(-c5ccccn5)cc34)cc2)cc1 [GW407034] | 44 | 13 | 81 | 12 | 0 | 61 | 12 | 5 | 0 | 5 | 1 | 0 | 0 | 7 | 16 | 0 | 0 | 9 | 8 | 0
6 | O=C(Nc1cccc(Oc2ccc3nccn3n2)c1)Nc1cccc(C(F)(F)F)c1 | 0 | 88 | 0 | 5 | 13 | 0 | 7 | 0 | 12 | 0 | 5 | 0 | 0 | 0 | 0 | 0 | 5 | 0 | 26 | 1
7 | CC(=O)Nc1ccc(-c2cc3ncnc(SCC(=O)O)c3s2)cc1 | 0 | 4 | 0 | 28 | 3 | 0 | 47 | 0 | 0 | 19 | 0 | 55 | 58 | 21 | 18 | 23 | 90.6 | 92.3 | 8 | 9
8 | O=C(Nc1cccc(C(F)(F)F)c1)c1cccc(Oc2ccc3nccn3n2)c1 | 8 | 76 | 4 | 31 | 100 | 0 | 12 | 0 | 3 | 0 | 1 | 0 | 0 | 0 | 0 | 0 | 8 | 0 | 17 | 1
9 | Cc1ccc(Nc2ccnc(Nc3ccc4c(c3)CS(=O)(=O)C4)n2)cc1O.Cl [GW579362] | 80 | 77 | 95 | 10 | 3 | 100 | 99.3 | 31 | 38 | 34 | 62 | 0 | 0 | 29 | 42 | 0 | 24 | 31 | 12 | 44
10 | COc1cccc(OC)c1C(=O)Nc1cccc(-c2nn3ccccc3c2-c2ccnc(Nc3cccc(F)c3)n2)c1 [GSK361065] | 21 | 17 | 19 | 0 | 16 | 0 | 11 | 0 | 13 | 0 | 19 | 27 | 6 | 0 | 0 | 0 | 4 | 0 | 15 | 0
11 | Cc1cccc2c(-c3ccncc3)c(-c3ccc(F)cc3)nn12.Cl [GW461487] | 15 | 14 | 0 | 0 | 0 | 0 | 52 | 0 | 4 | 20 | 0 | 0 | 0 | 29 | 32 | 0 | 0 | 11 | 3 | 0
